Consider five compounds from PubChem BioAssay.

A word on the inhibition: it is the change of the read-out against control, counted positive when it falls.

Calls of active or inactive are those of the source. Unless noted, no stated cut-off is given here; in the data, active means inhibition above about 80%; inactive means the rest.

A short description of assay [1]: viability rescue of complex I mutant cybrids, primary screen, cell-based, galactose medium, ATP luminescence (AID 1645843;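 active means z-score of at least 1.8 in each of two replicates, scored against plate mean and spread of sample wells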;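 further: positive z means more ATP and so rescue of galactose-driven cybrid death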). Particulars: complex I mutant cybrid cells, 72 h, stronger effect = higher value.
A short description of assay [2]: LFS_MB_P medulloblastoma growth inhibition, cell-based, chromothripsis tumors, cisplatin or BGB combos (AID 1671449).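 Further: cells exposed for 96 hours; 0% = vehicle DMSO and 100% = killing by high DMSO.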 The settings on record: LFS_MB_P medulloblastoma cells.
Assay [3] is described as follows: HDN33 neuroblastoma growth inhibition, cell-based, chromothripsis tumors, cisplatin or BGB combos (AID 1671450).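 Further: cells exposed to compound for four days; 0% = vehicle DMSO and 100% = cell killing by high DMSO.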 The settings on record: HDN33 neuroblastoma cells, stronger effect = higher value.
Assay [4] in a line: ICB984 medulloblastoma cell growth inhibition, synergistic combos for chromothripsis tumors, cisplatin or BGB combos (AID 1671451; call rule not given here;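 further: cells exposed for 96 hours before readout; 0% = vehicle DMSO and 100% = killing by high DMSO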). The settings on record: ICB984 medulloblastoma cells, drug combinations, stronger effect = higher value.
The nature of assay [5]: LFS_MB_1R medulloblastoma cell growth inhibition, synergistic combos for chromothripsis tumors, cisplatin or BGB combos (AID 1671452).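 Further: cells exposed for 96 hours before readout.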 The settings on record: LFS_MB_1R medulloblastoma cells, stronger effect = higher value.
A short description of assay [6]: HTB85 osteosarcoma cell growth inhibition, synergistic combos for chromothripsis tumors, BGB or cisplatin IC20 combos (AID 1671453).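 Further: cells exposed for 96 hours before readout; 0% = vehicle DMSO and 100% = high DMSO killing control.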 The settings on record: HTB85 osteosarcoma cells, drug combinations, stronger effect = higher value.
Assay [7] can be described thus: CRL2098 osteosarcoma cell growth inhibition, synergistic combos for chromothripsis tumors, BGB or cisplatin IC20 combos (AID 1671454).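 Further: cells exposed for 96 h before readout; 0% = vehicle DMSO and 100% = killing by high DMSO.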 The settings on record: CRL2098 osteosarcoma cells, drug combinations, stronger effect = higher value.
Assay [8] in a line: HD-MB03 medulloblastoma cell growth inhibition, synergistic combos for chromothripsis tumors, BGB or cisplatin IC20 combos (AID 1671455; in the data active means inhibition above about 83%;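 further: 0% = vehicle DMSO and 100% = high DMSO as cytotoxic control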). The settings on record: HD-MB03 medulloblastoma cells, stronger effect = higher value.
A short description of assay [9]: UWB1.289 ovarian carcinoma cell growth inhibition, synergistic combos for chromothripsis tumors, BGB or cisplatin combos (AID 1671456).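 Further: cells exposed to compound for four days; 0% = vehicle DMSO and 100% = killing by high DMSO.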 The settings on record: UWB1.289 ovarian carcinoma cells, stronger effect = higher value.
The nature of assay [10]: LFS_MB_2R medulloblastoma cell growth inhibition, synergistic combos for chromothripsis tumors, cisplatin combos (AID 1671457).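 Further: cells exposed to compound for four days before readout.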 Particulars: LFS_MB_2R medulloblastoma cells, stronger effect = higher value.
Assay [11] in a line: MDA-MB-436 breast carcinoma cell growth inhibition, synergistic combos for chromothripsis tumors, BGB or cisplatin combos (AID 1671458; call rule not given here;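 further: cells exposed for 96 hours; 0% = vehicle DMSO and 100% = killing by high DMSO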). The settings on record: MDA-MB-436 breast carcinoma growth inhibition, drug combinations, stronger effect = higher value.
The nature of assay [12]: UWB1.289_BRCA1 ovarian cancer growth, cell-based, BGB or cisplatin combinations (AID 1671459). The settings on record: UWB1.289 BRCA1 ovarian carcinoma, drug combinations, stronger effect = higher value.
Assay [13] can be described thus: human astrocyte viability loss, single and combined drugs, cytotoxicity control for chromothriptic childhood tumor combination screen, cell-based, BGB or cisplatin IC20 combos (AID 1671460).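 Further: cells exposed to compounds for 96 hours before viability readout; 0% = vehicle and 100% = killing control.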 Particulars: Human astrocytes, drug combinations, stronger effect = higher value.
Assay [14] is described as follows: growth inhibition of BT084 medulloblastoma cells, cell-based, ICGC_MB145, cisplatin and BGB IC40 combos (AID 1671461).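 Further: cells exposed to drugs for 96 hours; 0% = vehicle DMSO and 100% = high DMSO full killing control.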 The settings on record: drug combinations, stronger effect = higher value.
Assay [15] in a line: growth inhibition of RCMB18 medulloblastoma cells, cell-based, cisplatin and BGB IC40 combos (AID 1671462).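 Further: cells exposed to compound for four days.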 Particulars: stronger effect = higher value.
Assay [16] is described as follows: growth inhibition of CRL1545 osteosarcoma cells, cell-based, cisplatin and BGB IC20 combos (AID 1671464).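 Further: cells exposed to compound for 96 hours before readout; 0% = vehicle DMSO and 100% = high DMSO killing control.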 The settings on record: stronger effect = higher value.
Where [17] appears, read: measured here: combination with BGB IC40, at 0.05 µM.
[18] abbreviates: measured here: with BGB IC20 combination, at 0.5 µM.
The mark [19] stands for this setting: measured here: with cisplatin IC20 combination, at 0.5 µM.
The mark [20] stands for this setting: measured here: combination with cisplatin, at 0.5 µM.
The mark [21] stands for this setting: measured here: combination with cisplatin, at 5 µM.

Regarding `Cc1ccn2cc(C(=O)N(CC(C)C)CC(C)C)nc2c1`, in assay [1], the z-score is -0.515 (inactive).

Consider `CSCc1ccc(C(=O)Nc2cccc3cccnc23)o1`, for which, in assay [1], the z-score is 1.12 (inactive).

Regarding `CC(C)OC(=O)[C@H](C)NP(=O)(OC[C@H]1O[C@@H](n2ccc(=O)[nH]c2=O)C(C)(F)[C@@H]1O)Oc1ccccc1` (some centres not stated), the inhibition in [2] (at 0.5 µM, stronger effect = higher value) is -8.8% (inactive); in assay [2] (measured here: combination with BGB IC20, at 0.005 µM) it was -10.9%; in [2] (measured here: combination with BGB IC40, at 0.005 µM), -13.1%; in assay [2] (setting [17]), 0.698%; in assay [2] (measured here: combination with cisplatin, at 0.5 µM, stronger effect = higher value), -3.91%; in [2] (measured here: combination with cisplatin, at 5 µM, stronger effect = higher value) it was -25.1%. Moreover, the inhibition in assay [3] (BGB combo, at 5 µM) was -13.9%; in assay [3] (at 0.5 µM), -10.3% (inactive); in assay [3] (cisplatin combo, at 5 µM), -30.6%; in assay [3] (setting [18]), -4.98%; in assay [3] (setting [19]), -21.3%; in assay [3] (single agent, at 5 µM), -29.9%. In addition, the inhibition is -1.44% in assay [4] (BGB IC20 combo, at 0.005 µM); -42.6% in assay [4] (BGB IC40 combo, at 0.005 µM); -35.5% in assay [4] (BGB IC40 combo, at 0.05 µM); -42.2% (inactive) in [4] (at 0.5 µM); -40.8% in assay [4] (cisplatin combo, at 0.05 µM); -53.1% in [4] (cisplatin combo, at 0.5 µM). Also, the inhibition is -16.6% in assay [4] (cisplatin combo, at 5 µM); -3.56% in assay [4] (measured here: 5 uM single agent, at 5 µM); -22.9% (inactive) in [5] (at 0.5 µM); -33.4% in [5] (setting [17]); -43% in assay [5] (setting [20]); -63% in assay [5] (setting [21]). The inhibition in assay [6] (at 0.5 µM) is -9.04% (inactive); in assay [6] (measured here: with BGB IC20, at 0.5 µM), -19.6%; in assay [6] (measured here: with BGB IC20, at 5 µM) it was 7.36%; in assay [6] (measured here: with cisplatin IC20, at 0.5 µM), -19.1%; in assay [6] (measured here: with cisplatin IC20, at 5 µM), -2.79%; in [6] (single agent, at 5 µM), 9.61%. Also, the inhibition in assay [7] (at 0.5 µM) is -24.2% (inactive); in [7] (measured here: combination with BGB at IC20, at 0.5 µM), -7.71%; in assay [7] (measured here: combination with cisplatin at IC20, at 0.5 µM), -18.3%; in assay [8] (at 0.5 µM) it was -8.35% (inactive); in [8] (measured here: combo with BGB at IC20, at 0.5 µM), -6.27%; in [8] (measured here: combo with cisplatin at IC20, at 0.5 µM), -4.66%. The inhibition in assay [9] (at 0.5 µM) is -8.12% (inactive); in assay [9] (measured here: inhibition with BGB combination, at 0.05 µM), -21%; in assay [9] (measured here: inhibition with cisplatin combination, at 0.05 µM), -18.4%; in [10] (at 0.5 µM) it was -25.3% (inactive); in assay [10] (setting [20]), -17.8%; in assay [10] (setting [21]), -16.1%. Also, the inhibition in [11] (at 0.5 µM) is -10.8% (inactive); in assay [11] (measured here: BGB combination, at 0.5 µM), -6.58%; in assay [11] (measured here: BGB combination, at 5 µM), -5.34%; in [11] (measured here: cisplatin combination, at 0.5 µM), -21%; in assay [11] (measured here: cisplatin combination, at 5 µM) it was -5.77%; in assay [12] (BGB combination, concentration series, at 5 µM), 5.64%. Further, the inhibition is -2.85% (inactive) in [12] (at 0.5 µM); 12.8% in assay [12] (cisplatin combination, concentration series, at 5 µM); 9.43% (inactive) in assay [13] (at 0.5 µM); 6.4% in assay [13] (measured here: combo with BGB IC20, at 0.5 µM); 11.7% in assay [13] (measured here: combo with cisplatin IC20, at 0.5 µM); -25.9% (inactive) in assay [14] (at 0.5 µM). In addition, the inhibition in [14] (cisplatin combination, at 0.5 µM) is -7.08%; in assay [14] (cisplatin combination, at 5 µM), 2.71%; in assay [14] (measured here: BGB IC40 combination 0.05 uM, at 0.05 µM) it was 66.2%; in [14] (single agent, at 5 µM), 3.91%; in assay [15] (at 0.5 µM), -23.5% (inactive); in assay [15] (cisplatin combo, at 5 µM) it was -18.9%. For the same compound, the inhibition is 1.12% in assay [15] (measured here: BGB IC40 combination, at 0.05 µM); 19.3% in assay [15] (setting [20]); -63.1% in [15] (single agent, at 5 µM); -19.7% (inactive) in [16] (at 0.5 µM); -19.2% in assay [16] (setting [18]); -19.9% in assay [16] (setting [19]). The inhibition in assay [16] (single agent, at 0.05 µM) is 7.91%; in assay [16] (single agent, at 5 µM), -24.5%.

With `CC(C)C1=NOC(c2nc(C(C)c3ccccc3)no2)C1` (configuration not stated), the z-score in assay [1] is -0.83 (inactive).

`CCn1ncc2[nH]c(-c3ccc(-c4ccccn4)cc3)nc21`: the z-score in assay [1] was -1.15 (inactive).
